# Laboratory results from PubChem BioAssay (EPA / NIEHS).
# Activity calls are given as the source filed them. How the source made its calls: active means hit-call score of the fitted dose curve at least 0.9, where 1 is the maximum; inactive means score below 0.9.
# Read-out: Vascular cell adhesion molecule 1 (VCAM1), VCAM1 (gene 7412)
# Assay: BSK_CASM3C_VCAM1: BioMAP Diversity Plus: CASM3C Assay for Vascular cell adhesion molecule 1 (VCAM1) Biomarker Activity (AID 2283055);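 further: VCAM-1 protein level quantified by ELISA on the cells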
# Details: primary human coronary artery smooth muscle cells; actives raise or lower the signal
Compound,outcome,AC50
COc1cc(C=O)ccc1O,inactive,
CC=Cc1ccc(O)c(OC)c1,inactive,
CCCCCCCCCCO,inactive,
CC(=O)Oc1ccccc1C(=O)O,inactive,
CCCCCCCC=O,inactive,
CCOC(=O)CCC(=O)OCC,inactive,
O=[N+]([O-])C(CO)(CO)CO,inactive,
NS(=O)(=O)c1cc2c(cc1Cl)NCNS2(=O)=O,inactive,
Cc1cc(NC(=O)C(=O)O)cc(C)c1Oc1ccc(O)c2c1CCC2,inactive,
Cc1cccc(Nc2cc(Cl)nc(SCC(=O)O)n2)c1C,inactive,
CC(C)(C)c1cc(O)c(C(C)(C)C)cc1O,inactive,
CCCCN(CCCC)CCCC,inactive,
CN1CCCC1=O,inactive,
CCCCOC(=O)CCCCCCCCC(=O)OCCCC,inactive,
O=C(O)Cc1ccccc1Nc1c(Cl)cccc1Cl,inactive,
CCCCCCCCCCC,inactive,
Nc1ccc2c(c1)C(=O)c1ccccc1C2=O,inactive,
CCCCCCCCCCCCCCCCCC(=O)O,inactive,
Nc1ccccc1N,,4.05 µM (active)
O=C(N[C@@H](Cc1ccccc1)[C@@H](O)C(=O)N1C[C@@H](O)[C@@H](O)C1)c1cc2cc(Cl)ccc2[nH]1,inactive,
CCCCCCCCCCCCCCCC,inactive,
Cc1ccc(N(C)C)cc1,inactive,
Cc1c(C(=O)O)c(O)cc2c1C(=O)c1c(O)c([C@@H]3O[C@H](CO)[C@@H](O)[C@H](O)[C@H]3O)c(O)c(O)c1C2=O,inactive,
CCc1c(C(=O)NN2CCCCC2)nn(-c2ccc(Cl)cc2Cl)c1-c1ccc(Br)cc1,inactive,
c1cc(-c2ccncc2)ccn1,inactive,
CC(=O)C(C)=CC1C(C)=CCCC1(C)C (centres undefined),inactive,
COc1cc(S(=O)(=O)O)c(C)cc1N=Nc1c(O)ccc2cc(S(=O)(=O)O)ccc12,inactive,
O=c1[nH]cc(F)c(=O)[nH]1,inactive,
C[Si]1(C)O[Si](C)(C)O[Si](C)(C)O[Si](C)(C)O1,inactive,

# Read-out: Collagen III, COL3A1 (gene 1281)
# Assay: BSK_hDFCGF_CollagenIII: BioMAP Diversity Plus: hDFCGF Assay for Collagen III Biomarker Activity (AID 2283056)
# Details: primary human foreskin fibroblasts; actives raise or lower the signal
# Outline: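 hDFCGF primary human dermal fibroblasts; 24 h chemical exposure; collagen III by ELISA; bidirectional curve fit vs DMSO baseline (gain or loss of signal).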
Compound,outcome,AC50
COc1cc(C=O)ccc1O,inactive,
CC=Cc1ccc(O)c(OC)c1,inactive,
CCCCCCCCCCO,inactive,
CC(=O)Oc1ccccc1C(=O)O,inactive,
CCCCCCCC=O,inactive,
CCOC(=O)CCC(=O)OCC,inactive,
O=[N+]([O-])C(CO)(CO)CO,inactive,
NS(=O)(=O)c1cc2c(cc1Cl)NCNS2(=O)=O,inactive,
Cc1cc(NC(=O)C(=O)O)cc(C)c1Oc1ccc(O)c2c1CCC2,inactive,
Cc1cccc(Nc2cc(Cl)nc(SCC(=O)O)n2)c1C,inactive,
CC(C)(C)c1cc(O)c(C(C)(C)C)cc1O,,9.11 µM (active)
CCCCN(CCCC)CCCC,inactive,
CN1CCCC1=O,inactive,
CCCCOC(=O)CCCCCCCCC(=O)OCCCC,inactive,
O=C(O)Cc1ccccc1Nc1c(Cl)cccc1Cl,,20 µM (active)
CCCCCCCCCCC,inactive,
Nc1ccc2c(c1)C(=O)c1ccccc1C2=O,inactive,
CCCCCCCCCCCCCCCCCC(=O)O,inactive,
Nc1ccccc1N,inactive,
O=C(N[C@@H](Cc1ccccc1)[C@@H](O)C(=O)N1C[C@@H](O)[C@@H](O)C1)c1cc2cc(Cl)ccc2[nH]1,inactive,
CCCCCCCCCCCCCCCC,inactive,
Cc1ccc(N(C)C)cc1,inactive,
Cc1c(C(=O)O)c(O)cc2c1C(=O)c1c(O)c([C@@H]3O[C@H](CO)[C@@H](O)[C@H](O)[C@H]3O)c(O)c(O)c1C2=O,inactive,
CCc1c(C(=O)NN2CCCCC2)nn(-c2ccc(Cl)cc2Cl)c1-c1ccc(Br)cc1,,0.483 µM (active)
c1cc(-c2ccncc2)ccn1,inactive,
CC(=O)C(C)=CC1C(C)=CCCC1(C)C (centres undefined),inactive,
COc1cc(S(=O)(=O)O)c(C)cc1N=Nc1c(O)ccc2cc(S(=O)(=O)O)ccc12,inactive,
O=c1[nH]cc(F)c(=O)[nH]1,inactive,
C[Si]1(C)O[Si](C)(C)O[Si](C)(C)O[Si](C)(C)O1,inactive,

# Read-out: Epidermal growth factor receptor (EGFR), EGFR (gene 1956)
# Assay: BSK_hDFCGF_EGFR: BioMAP Diversity Plus: hDFCGF Assay for Epidermal growth factor receptor (EGFR) Biomarker Activity (AID 2283057)
# Details: primary human foreskin fibroblasts; actives raise or lower the signal
# Outline: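 Primary human foreskin fibroblasts were exposed to compound for 24 h, after which cell-surface EGFR was quantified by ELISA. Activity was fitted bidirectionally against the DMSO negative control as baseline.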
Compound,outcome,AC50
CC=Cc1ccc(O)c(OC)c1,inactive,
CCCCCCCCCCO,inactive,
CCCCCCCC=O,inactive,
O=[N+]([O-])C(CO)(CO)CO,inactive,
Cc1cccc(Nc2cc(Cl)nc(SCC(=O)O)n2)c1C,inactive,
CC(C)(C)c1cc(O)c(C(C)(C)C)cc1O,inactive,
CN1CCCC1=O,inactive,
O=C(O)Cc1ccccc1Nc1c(Cl)cccc1Cl,inactive,
CCCCCCCCCCCCCCCCCC(=O)O,inactive,
Nc1ccccc1N,inactive,
CCCCCCCCCCCCCCCC,inactive,
Cc1c(C(=O)O)c(O)cc2c1C(=O)c1c(O)c([C@@H]3O[C@H](CO)[C@@H](O)[C@H](O)[C@H]3O)c(O)c(O)c1C2=O,inactive,
CCc1c(C(=O)NN2CCCCC2)nn(-c2ccc(Cl)cc2Cl)c1-c1ccc(Br)cc1,,1.65 µM (active)
c1cc(-c2ccncc2)ccn1,inactive,
O=c1[nH]cc(F)c(=O)[nH]1,inactive,
C[Si]1(C)O[Si](C)(C)O[Si](C)(C)O[Si](C)(C)O1,inactive,
